In PubChem BioAssay (NCATS):
Results filed as inconclusive are left out. The source made the active and inactive calls. The call rests on the fitted dose curve; in most records, active means well fitted curve in the direction sought with a large enough effect; inconclusive means small, poorly fitted or top-dose-only effect, or another doubt; inactive means no such curve, though single readings can be large; an effect the other way counts as inactive or inconclusive.

Experiments:
[1] = biological target: Lysine-specific demethylase 5B (Homo sapiens) (UniProt Q9UGL1); assay: Optimization screen for KDM5B Histone Demethylases FDH coupled qHTS against the LOPAC library (AID 1347166); further: 0% is about no effect
Sequence of Lysine-specific demethylase 5B (Homo sapiens) (Q9UGL1 whole entry, looked up): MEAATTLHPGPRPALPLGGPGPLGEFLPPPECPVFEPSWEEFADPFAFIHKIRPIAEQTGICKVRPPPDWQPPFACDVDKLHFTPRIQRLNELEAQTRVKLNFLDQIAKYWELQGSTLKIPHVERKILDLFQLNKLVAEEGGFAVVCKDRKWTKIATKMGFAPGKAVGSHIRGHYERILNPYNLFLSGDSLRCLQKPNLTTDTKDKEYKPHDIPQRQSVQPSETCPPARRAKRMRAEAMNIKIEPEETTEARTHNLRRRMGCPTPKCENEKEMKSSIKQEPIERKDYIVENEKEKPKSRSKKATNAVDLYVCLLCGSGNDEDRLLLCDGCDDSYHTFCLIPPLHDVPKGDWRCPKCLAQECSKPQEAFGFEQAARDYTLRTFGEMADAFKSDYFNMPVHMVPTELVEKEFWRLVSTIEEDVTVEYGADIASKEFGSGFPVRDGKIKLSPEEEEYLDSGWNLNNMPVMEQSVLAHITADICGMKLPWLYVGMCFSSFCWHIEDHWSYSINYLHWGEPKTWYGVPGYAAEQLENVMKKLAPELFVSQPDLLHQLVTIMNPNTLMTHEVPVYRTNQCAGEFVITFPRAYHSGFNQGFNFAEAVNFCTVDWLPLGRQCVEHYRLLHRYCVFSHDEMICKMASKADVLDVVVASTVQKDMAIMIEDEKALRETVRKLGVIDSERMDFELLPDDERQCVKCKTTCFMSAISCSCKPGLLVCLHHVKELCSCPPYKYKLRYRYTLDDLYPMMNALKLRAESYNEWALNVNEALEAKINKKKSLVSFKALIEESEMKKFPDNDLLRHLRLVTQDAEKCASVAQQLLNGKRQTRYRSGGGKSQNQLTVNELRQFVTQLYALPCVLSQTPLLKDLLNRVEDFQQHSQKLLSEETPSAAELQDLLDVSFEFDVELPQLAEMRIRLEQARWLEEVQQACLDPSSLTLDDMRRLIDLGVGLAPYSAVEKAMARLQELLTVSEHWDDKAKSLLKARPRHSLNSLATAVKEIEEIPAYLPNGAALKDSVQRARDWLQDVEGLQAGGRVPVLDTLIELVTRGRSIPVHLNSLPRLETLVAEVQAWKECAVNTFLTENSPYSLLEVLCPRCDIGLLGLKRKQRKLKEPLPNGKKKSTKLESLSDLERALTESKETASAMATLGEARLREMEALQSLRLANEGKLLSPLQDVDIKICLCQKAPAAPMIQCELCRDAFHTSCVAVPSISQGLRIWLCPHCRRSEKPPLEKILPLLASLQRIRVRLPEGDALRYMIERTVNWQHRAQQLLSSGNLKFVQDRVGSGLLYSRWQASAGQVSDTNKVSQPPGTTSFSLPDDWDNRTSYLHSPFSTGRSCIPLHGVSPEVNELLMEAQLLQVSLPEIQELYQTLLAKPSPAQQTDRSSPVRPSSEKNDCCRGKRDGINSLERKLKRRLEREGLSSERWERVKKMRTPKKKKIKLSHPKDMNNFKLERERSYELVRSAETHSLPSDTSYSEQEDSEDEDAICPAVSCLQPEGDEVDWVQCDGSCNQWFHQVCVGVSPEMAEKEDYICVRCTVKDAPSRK
Outline: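 KDM5BDeltaAP (200nM final) in 50mM HEPES pH 7.5, 0.01% Tween-20 was preincubated with compound for 10 min at room temperature. A substrate mix of 12.5uM H3K4Me3, 25uM a-ketoglutarate, ascorbate, Fe2+, NAD+ and formaldehyde dehydrogenase was then added. NADH fluorescence (340/450 nm) was read initially and after 30 min.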

[2] = qHTS to identify inhibitors of the type 1 interferon - major histocompatibility complex class I in skeletal muscle: primary screen against the NCATS Pharmaceutical Collection (AID 1347407);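 further: luminescence of HiBiT knocked into endogenous HLA-B as interferon-induced MHC class I level; on the % scale 0 is the no-effect control and ±100 the full control effect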
Outline: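 Immortalized human myoblasts (C25cl48) with HiBiT knocked into endogenous HLA-B*08:01 were stimulated with 4 ng/ml IFN-beta and treated with compounds (8-point, 1:5, top 46 uM final) for 24 h at 37 C; HiBiT lytic luminescence read.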

[3] = qHTS for inhibitors of adenylyl cyclases using a fission yeast platform: a pilot screen against the NCATS LOPAC library (AID 1347410);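 further: plate controls were DMSO vehicle for no effect and DPI positive control for full effect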
Outline: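 S. pombe CHP2027 (AC9-GNAS-PDE4D2) carrying a PKA-repressed fbp1-GFP reporter was exposed to LOPAC compounds (final up to 57 µM) for 18 h at 30C in the dark, in EMM with histidine, lysine and uracil; GFP gain-of-signal read by laser scanning cytometry.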

[4] = biological target: Protein phosphatase 1D (Homo sapiens) (UniProt O15297); assay: Rhodamine-PBP qHTS Assay for Modulators of WT P53-Induced Phosphatase 1 (WIP1) (AID 1347425); further: % of control where 0% means no effect
Sequence of Protein phosphatase 1D (Homo sapiens) (O15297 whole entry, looked up): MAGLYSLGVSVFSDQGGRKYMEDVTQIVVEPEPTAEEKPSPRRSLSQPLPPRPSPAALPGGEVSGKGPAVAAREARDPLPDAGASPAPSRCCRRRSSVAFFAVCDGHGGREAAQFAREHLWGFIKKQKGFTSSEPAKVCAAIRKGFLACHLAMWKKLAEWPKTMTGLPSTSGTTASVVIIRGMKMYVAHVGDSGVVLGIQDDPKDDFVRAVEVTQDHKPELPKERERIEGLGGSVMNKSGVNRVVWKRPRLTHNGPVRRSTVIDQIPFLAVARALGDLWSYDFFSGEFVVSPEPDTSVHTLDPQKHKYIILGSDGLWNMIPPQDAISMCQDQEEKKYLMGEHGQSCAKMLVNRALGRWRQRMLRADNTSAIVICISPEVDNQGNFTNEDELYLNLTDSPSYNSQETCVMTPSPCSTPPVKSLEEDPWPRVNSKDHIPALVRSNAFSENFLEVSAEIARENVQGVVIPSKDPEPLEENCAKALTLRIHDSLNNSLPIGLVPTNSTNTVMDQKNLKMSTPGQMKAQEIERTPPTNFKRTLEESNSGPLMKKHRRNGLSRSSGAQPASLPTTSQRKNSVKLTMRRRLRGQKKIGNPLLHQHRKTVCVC
Outline: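 Steps: enzyme with Rh-PBP sensor and compounds, room-temperature incubation of 1 hr, baseline read, addition of VEPPL-pS-QETFS (10 uM final), kinetic fluorescence reads at 525/598 nm. Activity equals final minus baseline signal.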

[5] = Validation qHTS assay for inhibitors of Activation Induced Cytidine Deaminase (AID): UDG Counterscreen signal (AID 1347427); further: 0% is about no effect
Outline: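 Fluorescence at 560 nm excitation, 665 nm emission reports UDG signal after 250 mM NaOH (2x) addition and 30 min. Enzymes (AID 1 uM, UDG 2 U/mL, at 4/3x) preincubated 10 min with compound, then 4 h with 4x 250 nM DJC20/DJC23 substrate at room temperature.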

[6] = biological target: Single-stranded DNA cytosine deaminase (Homo sapiens) (UniProt Q9GZX7); assay: Validation qHTS assay for inhibitors of Activation Induced Cytidine Deaminase (AID): AID signal (AID 1347429); further: on the % scale 0 is the no-effect control and ±100 the full control effect
Sequence of Single-stranded DNA cytosine deaminase (Homo sapiens) (Q9GZX7 whole entry, looked up): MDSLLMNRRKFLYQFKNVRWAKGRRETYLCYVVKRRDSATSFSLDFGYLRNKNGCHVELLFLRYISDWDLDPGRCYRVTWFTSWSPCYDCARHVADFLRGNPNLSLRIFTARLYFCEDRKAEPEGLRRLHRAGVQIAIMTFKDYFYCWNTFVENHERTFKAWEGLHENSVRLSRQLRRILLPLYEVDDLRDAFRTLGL
Outline: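 Compounds (up to 114 uM final) are tested against AID plus UDG using DJC20/DJC23 FRET substrate. Reactions incubate 4 hr at room temperature, receive NaOH for 30 min, and are read at Ex 540/Em 590 nm.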

[7] = Primary qHTS for inhibitors of La Crosse Virus (LACV) - induced cell death in SH-SY5Y cells (AID 1508616);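 further: top concentration of the series differs between compounds; 0% = infected DMSO wells and 100% = uninfected DMSO wells; higher means more rescue of cells from virus-induced death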
Outline: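 Screening measures cell viability in LACV-infected SH-SY5Y cultures. Compound was added before virus (0.01 MOI), and ATP was detected by luminescence 6 days later.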

[8] = biological target: Calcium and integrin-binding protein 1 (Homo sapiens) (UniProt Q99828); assay: Validation qHTS for Identification of Calcium Integrin Binding protein 1 (CIB1) Competitor (AID 1508618); further: on the % scale 0 is the no-effect control and ±100 the full control effect
Sequence of Calcium and integrin-binding protein 1 (Homo sapiens) (Q99828 whole entry, looked up): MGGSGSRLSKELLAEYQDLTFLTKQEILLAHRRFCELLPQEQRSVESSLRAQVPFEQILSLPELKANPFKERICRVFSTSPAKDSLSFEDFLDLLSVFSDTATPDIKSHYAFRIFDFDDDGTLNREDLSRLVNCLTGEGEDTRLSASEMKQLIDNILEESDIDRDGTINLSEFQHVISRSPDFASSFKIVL
Outline: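 In this qHTS validation, the LOPAC set (up to 114 uM) was tested for blocking CIB1 binding to a fluorescein-tagged alphaIIb peptide, with FP detection at 480/540 nm.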

[9] = biological target: Calcium and integrin-binding protein 1 (Homo sapiens) (UniProt Q99828); assay: Primary qHTS for Identification of Calcium Integrin Binding Protein 1 (CIB1) Competitor (AID 1508620);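 further: GST tagged CIB1 binding a fluorescein labelled alphaIIb integrin peptide tracer; top concentration of the series differs between compounds; on the % scale 0 is the no-effect control and ±100 the full control effect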
Outline: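 CIB1-GST (1 uM final) and compound incubated 15 min at room temperature before adding FITC-alphaIIb peptide tracer (100 nM final). Competition for binding read by fluorescence polarization (ex 480, em 540) after another 15 min at room temperature.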

[10] = biological target: Protein phosphatase 1D (Homo sapiens) (UniProt O15297); assay: RapidFire Mass Spectrometry qHTS Assay for Modulators of WT P53-Induced Phosphatase 1 (WIP1) (AID 1347424);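 further: amount of dephosphorylated VEPPL-S-QETFS peptide product formed by WIP1; series mostly up to about 63 µM; plate controls were DMSO wells for no effect and GSK830371 inhibitor control at 10 µM for full effect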
Outline: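 RapidFire mass spectrometry measured dephosphorylated peptide after 5 min room-temperature reaction of 2 uM VEPPL-pS-QETFS with 10 nM WIP1 (50 mM Tris-HCl pH 7.5, 30 mM MgCl2, 0.1 mM EGTA, BSA), following 1 hr compound preincubation; 1 uM isotope-labelled product standard.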

[11] = qHTS to identify inhibitors of the type 1 interferon - major histocompatibility complex class I in skeletal muscle: primary screen against the NCATS LOPAC collection (AID 1347405)
Outline: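 IFN-beta-stimulated (4 ng/ml) HLA-B HiBiT knock-in myoblasts, compound-treated 24 hrs up to 46 uM final; signal via LgBiT complementation and furimazine luminescence.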

[12] = Counterscreen qHTS for small molecule stabilizers of the endoplasmic reticulum resident proteome: GLuc-NoTag assay (AID 1508627);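 further: SH-SY5Y cells given compound then 100 nM thapsigargin to empty ER calcium; series mostly up to about 76 µM; 0% = thapsigargin alone and -100% = DMSO vehicle control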
Outline: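 Counterscreen line: SH-SY5Y-GLuc-NoTag cells, treated with compound 19 hr before a 4 hr, 100 nM thapsigargin calcium depletion. Secreted Gaussia luciferase in the medium was measured by luminescence after coelenterazine was added (0.07x final), with cells unlysed.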

[13] = qHTS to identify inhibitors of the type 1 interferon - major histocompatibility complex class I in skeletal muscle: primary screen against the NCATS Mechanism Interrogation Plate v5.0 (MIPE) Libary (AID 1347411);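 further: plate controls were vehicle for no effect and reference inhibitor for full effect; nearly all actives have a fitted effect of over 65% in size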
Outline: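 IFN-beta-driven (4 ng/ml) HLA-B-HiBit expression in CRISPR-tagged C25cl48 myoblasts; compounds 11-pt, 1:3, max 46 uM, 24 hr exposure; lytic NanoLuc complementation luminescence.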

[14] = biological target: Calcium and integrin-binding protein 1 (Homo sapiens) (UniProt Q99828); assay: Confirmatory qHTS for Identification of Calcium Integrin Binding Protein 1 (CIB1) Competitor (AID 1508617); further: potency means the concentration at half of the fitted maximal effect; nearly all actives have a fitted effect of over 65% in size
Outline: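 Binding competition between test compounds and fluorescent alphaIIb peptide for 1 uM CIB1-GST is monitored by FP at 480/540 nm. Final compound range is up to 114 uM; unlabeled peptide serves as reference competitor.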

[15] = Vero cells viability qHTS for Zika virus inhibitors (AID 1347167); further: on the % scale 0 is the no-effect control and ±100 the full control effect
Outline: (§1)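 Luminescent ATP readout (CellTiter Glo) after 30 min at 37 degrees C gives viability; cells in DMEM + 4% FBS were treated 24 to 48 hours with compound, following overnight attachment.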

[16] = HepG2 cells viability qHTS for Zika virus inhibitors (AID 1347168); further: on the % scale 0 is the no-effect control and ±100 the full control effect
Outline: as §1

[17] = Tertiary RLuc qRT-PCR qHTS assay for Zika virus inhibitors (AID 1347169); further: top concentration of the series differs between compounds; on the % scale 0 is the no-effect control and ±100 the full control effect; nearly all actives have a fitted effect of over 55% in size
Outline: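 Vero cells (1,000 per well) plated overnight at 37 degrees C, treated with compound in DMSO, then infected with recombinant ZIKV-RLuc (Cambodian) at MOI 1-2 for 48-72 hrs. Live-cell Renilla luciferase substrate added; luminescence read after 1-1.5 hrs.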

CC1=C(CC(=O)O)c2cc(F)ccc2/C1=C\c1ccc(S(C)(=O)=O)cc1
inactive: outcome [1] | Potency [2] | outcome [3] | outcome [4] | Potency [5] | Potency [6] | outcome [7] | outcome [8] | outcome [9]

CC(CN(C)C)CN1c2ccccc2CCc2ccccc21 (configuration not stated)
inactive: outcome [1] | Potency [2] | outcome [3] | outcome [10] | Potency [5] | Potency [6] | outcome [7] | outcome [8] | outcome [9]

N=c1c[n+](N2CCOCC2)[n-]o1
inactive: outcome [1] | Potency [11] | outcome [3] | Potency [5] | Potency [6] | outcome [7] | outcome [8]

Nc1cc(=O)[nH]c(N)n1
inactive: outcome [1] | outcome [3] | outcome [10] | outcome [4] | Potency [5] | Potency [6] | outcome [7] | outcome [8] | outcome [9]

C[C@]12CC[C@@H]3c4ccc(O)cc4CC[C@H]3[C@@H]1CCC2=O
inactive: outcome [1] | Potency [2] | outcome [3] | outcome [10] | outcome [4] | Potency [5] | Potency [6] | outcome [7] | outcome [8] | outcome [9]

CCN(CC)C(C)CN1c2ccccc2Sc2ccccc21 (configuration not stated)
inactive: outcome [1] | Potency [2] | outcome [3] | outcome [10] | outcome [4] | Potency [5] | Potency [6] | outcome [7] | outcome [8] | outcome [9]

CCCCCCCCCCCCCCCC(=O)NCCO
inactive: outcome [1] | Potency [2] | outcome [10] | Potency [5] | Potency [6] | outcome [7] | outcome [9] | Potency [12]

CC1=C(/C=C/C(C)=C/C=C/C(C)=C/C(=O)O)C(C)(C)CCC1
inactive: outcome [1] | outcome [3] | Potency [13] | outcome [10] | outcome [4] | Potency [5] | Potency [6] | outcome [7] | outcome [8] | outcome [9]

O=C1N=C(O)CN1/N=C/c1ccc(-c2ccc([N+](=O)[O-])cc2)o1
inactive: outcome [1] | Potency [2] | outcome [3] | outcome [10] | outcome [4] | Potency [5] | Potency [6] | outcome [7] | outcome [8] | outcome [9] | Potency [12]

NC(=O)c1ncn([C@@H]2O[C@H](CO)[C@@H](O)[C@H]2O)n1
inactive: outcome [1] | Potency [2] | outcome [3] | Potency [13] | outcome [10] | outcome [4] | Potency [5] | Potency [6] | outcome [7] | outcome [8] | outcome [9]

CC(CN1c2ccccc2Sc2ccccc21)N(C)C (configuration not stated)
inactive: outcome [1] | Potency [2] | outcome [3] | outcome [10] | outcome [4] | Potency [5] | Potency [6] | outcome [7] | outcome [8] | outcome [9]

NC(N)=NCCC[C@H](N)C(=O)O
inactive: outcome [1] | outcome [3] | activity change, negative = inhibition [10] -3.57% [at 6.17 µM] | activity change, negative = inhibition [4] -0.0772% [at 4.81 µM] | Potency [5] | Potency [6] | outcome [7]

CN(C)CCCN1c2ccccc2CCc2ccccc21
inactive: outcome [1] | outcome [3] | outcome [10] | outcome [4] | Potency [12]

C=Cc1c(C)c2cc3[nH]c(cc4nc(cc5nc(cc1[nH]2)C(C)=C5CCC(=O)O)C(CCC(=O)O)=C4C)c(C)c3C=C
active: Potency [14] 25.1 µM
inactive: Potency [2] | outcome [3] | outcome [4] | Potency [5] | Potency [6] | outcome [7]

CN1CCN(C2Cc3ccccc3Sc3ccc(Cl)cc32)CC1 (configuration not stated)
inactive: outcome [1] | outcome [3] | outcome [10] | outcome [4] | Potency [5] | Potency [6] | outcome [7] | outcome [8] | outcome [9]

C[C@@H](O)[C@H](N)C(=O)O
inactive: Potency [2] | outcome [10] | outcome [4] | outcome [7]

CCCCc1ncc(/C=C(\Cc2cccs2)C(=O)O)n1Cc1ccc(C(=O)O)cc1
inactive: Potency [2] | outcome [3] | outcome [10] | outcome [4] | outcome [7] | outcome [9]

O=C(O)Cc1sc(-c2ccccc2)nc1-c1ccc(Cl)cc1
inactive: Potency [2] | outcome [10] | outcome [4] | outcome [7]

CC(C)(C)[C@]1(O)CCN2C[C@H]3c4ccccc4CCc4cccc(c43)[C@@H]2C1
inactive: outcome [1] | outcome [3] | Potency [5] | Potency [6] | outcome [7] | outcome [8]

O=C1O[C@H](CO)[C@@H](O)[C@H](O)[C@H]1O
inactive: Potency [2] | outcome [10] | outcome [4] | outcome [7]

NC(=O)c1ncn([C@@H]2O[C@H](CO)[C@@H](O)[C@H]2O)c1N
inactive: Potency [2] | Potency [13] | outcome [10] | outcome [4] | outcome [7] | outcome [9]

CN1CCC[C@@H]1Cc1c[nH]c2ccc(CCS(=O)(=O)c3ccccc3)cc12
inactive: Potency [11] | outcome [3] | outcome [10] | outcome [4] | outcome [7] | outcome [8] | outcome [9]

CC1=C(CC(=O)O)c2cc(F)ccc2/C1=C\c1ccc(S(C)=O)cc1 (configuration not stated)
inactive: Potency [2] | outcome [3] | outcome [10] | outcome [4] | Potency [5] | Potency [6] | outcome [7]

NC1[C@H]2CN(c3nc4c(cc3F)c(=O)c(C(=O)O)cn4-c3ccc(F)cc3F)C[C@@H]12 (some centres not stated)
inactive: Potency [15] | outcome [16] | Potency [17] | outcome [3] | outcome [10] | outcome [4] | outcome [7] | outcome [8] | outcome [9] | Potency [12]

OC[C@H]1O[C@@H](O[C@@H]2[C@@H](CO)O[C@](O)(CO)[C@H]2O)[C@H](O)[C@@H](O)[C@H]1O
inactive: Potency [2] | Potency [13] | outcome [10] | outcome [4] | outcome [7] | outcome [9]
